In PubChem BioAssay one finds z-score and composite z-score data, which are given here for eleven molecules.

A short description of assay [1]: HepG2 liver cancer cell viability effects, profiling panel, resazurin fluorescence, 24 h, PK04 Diversity Set (AID 1172). Further: test concentration not given here. The settings on record: higher = more signal.
Assay [2] is described as follows: basal S. cerevisiae growth modulation, no modifier, primary screen, OD600, strain BY4716, 24 h, basal condition (AID 1173). The settings on record: OD600, 24 h, higher = more signal, called active from +8 up or from −8 down.
Assay [3] is described as follows: MM1S myeloma cell viability, profiling panel, resazurin fluorescence, basal, 24 h, PK04 Diversity Set (AID 1174).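 Further: MM1S multiple myeloma cell line; test concentration not given here.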 To be noted: higher = more signal, called active from +8 up or from −8 down.
In assay [4] the target is Dihydroorotate dehydrogenase (quinone), mitochondrial (Plasmodium falciparum (isolate 3D7)) (UniProt Q08210). Kind of assay: PfDHODH enzyme inhibitors, primary screen, biochemical, C-terminal His tag, absorbance 600 nm (AID 1175).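 Further: recombinant parasite enzyme with a five histidine tag at its C terminus; test concentration not given here.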 To be noted: DCIP absorbance 600 nm, higher = more signal, called active from +8 up or from −8 down.
The nature of assay [5]: P. aeruginosa biofilm formation inhibitors, primary screen, strain PAO1, LB-PBS medium, absorbance 600 nm (AID 1176). Further: test concentration not given here. To be noted: P. aeruginosa PAO1 growth/biofilm, A600, 12 h; higher = more signal.
The nature of assay [6]: S. cerevisiae RM11-1a growth modifiers, primary screen, strain RM11-1a, OD600, basal, 24 h (AID 1177).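 Further: cultures grown under basal conditions with no added stressor; test concentration not given here.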 To be noted: OD600, 24 h, higher = more signal, called active from +8 up or from −8 down.
The nature of assay [7]: E. coli acrAB mutant growth effects, primary screen, E. coli filamentation inducers, strain DRC39, OD650, 24 h (AID 1178).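 Further: growth measured as culture turbidity by optical density at 650 nm; test concentration not given here.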 To be noted: higher = more signal, called active from +8 up or from −8 down.
The nature of assay [8]: E. coli acrAB mutant growth effects, primary screen, E. coli filamentation inducers, strain DRC39, OD650, 48 h (AID 1179).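 Further: screen aims at cell division blockers that make cells filament.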 To be noted: E. coli DRC39 delta-acrAB growth, higher = more signal, called active from +8 up or from −8 down.
The nature of assay [9]: RPMI8226 myeloma cell viability, profiling panel, resazurin fluorescence, basal, 24 h, PK04 Diversity Set (AID 1180).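 Further: RPMI8826 multiple myeloma cell line at 5000 cells per well; test concentration not given here.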 The settings on record: higher = more signal.
For assay [10], the target named is E3 ubiquitin-protein ligase XIAP (Homo sapiens) (UniProt P98170). Kind of assay: XIAP binders, primary screen, biophysical, small-molecule microarray, fluorescence 635 nm (AID 1181).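 Further: score merges 667 nm emission and signal to noise over triplicate slides.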 To be noted: small-molecule microarray binding, higher = more signal.

Structures are written as SMILES. Calls of active or inactive are those of the source. Unless noted, how the calls were made is not given here.

E3 ubiquitin-protein ligase XIAP (Homo sapiens), sequence (P98170 whole entry, looked up): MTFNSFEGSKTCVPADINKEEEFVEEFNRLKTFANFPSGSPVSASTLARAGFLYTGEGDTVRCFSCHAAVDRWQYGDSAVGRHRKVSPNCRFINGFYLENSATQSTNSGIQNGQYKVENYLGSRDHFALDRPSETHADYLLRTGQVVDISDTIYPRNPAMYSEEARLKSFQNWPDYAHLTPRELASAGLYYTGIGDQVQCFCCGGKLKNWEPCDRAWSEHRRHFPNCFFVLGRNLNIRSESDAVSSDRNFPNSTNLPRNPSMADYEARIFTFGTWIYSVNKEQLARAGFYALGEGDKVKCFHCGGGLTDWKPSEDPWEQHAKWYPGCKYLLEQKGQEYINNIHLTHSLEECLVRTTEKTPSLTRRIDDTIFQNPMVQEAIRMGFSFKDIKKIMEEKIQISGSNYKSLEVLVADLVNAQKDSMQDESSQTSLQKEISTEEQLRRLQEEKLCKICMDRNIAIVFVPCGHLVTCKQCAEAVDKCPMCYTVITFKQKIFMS
Dihydroorotate dehydrogenase (quinone), mitochondrial (Plasmodium falciparum (isolate 3D7)), sequence (Q08210 whole entry, looked up): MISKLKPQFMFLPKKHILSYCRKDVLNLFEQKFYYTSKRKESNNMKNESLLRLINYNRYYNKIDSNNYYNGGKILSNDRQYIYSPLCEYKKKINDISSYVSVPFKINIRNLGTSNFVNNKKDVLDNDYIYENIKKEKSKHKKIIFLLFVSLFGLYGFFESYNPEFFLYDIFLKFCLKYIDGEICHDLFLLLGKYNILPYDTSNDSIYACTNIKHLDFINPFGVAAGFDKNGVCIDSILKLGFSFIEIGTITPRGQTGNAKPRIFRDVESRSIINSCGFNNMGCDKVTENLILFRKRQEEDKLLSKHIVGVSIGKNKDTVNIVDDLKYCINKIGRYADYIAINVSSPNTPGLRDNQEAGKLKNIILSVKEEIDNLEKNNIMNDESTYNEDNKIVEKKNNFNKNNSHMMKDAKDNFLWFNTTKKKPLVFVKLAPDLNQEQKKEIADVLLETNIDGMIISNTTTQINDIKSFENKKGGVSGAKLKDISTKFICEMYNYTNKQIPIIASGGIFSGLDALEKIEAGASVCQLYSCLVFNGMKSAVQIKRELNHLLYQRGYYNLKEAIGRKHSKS

`COCCOC(=O)N1C(=O)[C@@]2(c3cc(C#CCC(C(=O)OC)C(=O)OC)ccc31)[C@H](C(=O)N1CCc3cc(OC)c(OC)cc3C1)[C@H]1C(=O)O[C@H](c3ccccc3)[C@H](c3ccccc3)N1[C@@H]2c1ccc(OCCO)cc1`: the z-score in assay [1] is -0.679; in [2], 1.63 (inactive); in [3], -0.348 (inactive); in assay [5], 2.39 (inactive); in assay [6] it was 2.8 (inactive); in assay [7], -0.132 (inactive). Also, the z-score in [8] is 0.325 (inactive); in assay [9], 0.847. Also, the composite z-score was -1.34 (inactive) in [4] and -0.332 in assay [10].

In the case of `O=C1C=C(c2ccccc2)C(=O)c2ccc([C@H]3Oc4ccccc4S(=O)(=O)N4CCC[C@@H]34)cc21`, the z-score in [1] was -0.337; in assay [2], -18.1 (active); in assay [3], -8.07 (active); in assay [5], 0.649 (inactive); in assay [6], -0.801 (inactive); in assay [7] it was 1.81 (inactive). For the same molecule, the figures for the z-score in assay [8] and in assay [9] were 0.587 (inactive) and -5.86, respectively. Moreover, the composite z-score is -5.82 (inactive) in assay [4] and -0.31 in assay [10].

Turning to `C[N+](C)(C)CCCCCCNC(=O)[C@H]1C[C@H]2C(=O)N[C@@H](Cc3ccccc3)C(=O)N2[C@H]1c1ccc(O)cc1`, the z-score in assay [1] was -0.324; in assay [2] it was 0.119 (inactive); in [3] it was 0.13 (inactive); in [5], -0.546 (inactive); in assay [6], -0.0281 (inactive); in [7], 0.962 (inactive). Besides, the z-score in assay [8] was 1.3 (inactive); in [9] it was 0.201. For the same molecule, the composite z-score in assay [4] was -0.673 (inactive); in assay [10], -0.162.

With `CO[C@]12C=C(Br)[C@@H](C[C@@H]1c1cccc(C)c1)[C@@]1(CO1)C2=O`, the z-score in assay [1] is 1.17; in assay [2], -5.41 (inactive); in [3], -0.674 (inactive); in [5], -0.447 (inactive); in [6], -0.338 (inactive); in assay [7], 0.632 (inactive). The z-score in [8] was 0.378 (inactive); in assay [9] it was 0.478. Also, the composite z-score was 0.227 (inactive) in assay [4] and -0.148 in assay [10].

As to `O=C(CS)NCCCCCCNC(=O)[C@H]1C[C@H]2C(=O)N[C@@H](Cc3ccccc3)C(=O)N2[C@H]1c1ccc(O)cc1`, the z-score in [1] was 0.504; in assay [2] it was 0.588 (inactive); in assay [3] it was -0.619 (inactive); in assay [5], 0.836 (inactive); in assay [6] it was 0.252 (inactive); in assay [7] it was 0.0577 (inactive). In addition, the z-score is -0.983 (inactive) in [8] and 0.158 in [9]. In addition, the composite z-score was -0.0269 (inactive) in assay [4] and -0.166 in [10].

For the molecule `COC(=O)Cn1c(C(=O)N(C)C)cc2c1C[C@H]1CN(C(=O)c3ccccc3)[C@@](Cc3ccc(F)cc3)(C(=O)OC)[C@@H]21`, the z-score in [1] was -0.836; in [2], 2.15 (inactive); in [3], -0.702 (inactive); in assay [5], 0.743 (inactive); in [6] it was 1.34 (inactive); in assay [7], -0.61 (inactive). Besides, the z-score is -0.582 (inactive) in assay [8] and -0.795 in assay [9]. Further, the composite z-score in [4] was 0.289 (inactive); in [10], -0.13.

For the molecule `CC(CO)N1C(=O)[C@@H]2[C@H]3C(=O)OCC=C[C@H]3OC23C=CCN(C(C)(C)C)C(=O)[C@@H]13` (stereo not given in full), the z-score is 0.0792 in assay [1]; 0.0031 (inactive) in [2]; -0.555 (inactive) in assay [3]; -0.401 (inactive) in assay [5]; -0.505 (inactive) in assay [6]; -0.554 (inactive) in assay [7]. The z-score in [8] is -0.762 (inactive); in [9], -0.794. In addition, the composite z-score in assay [4] was -1.08 (inactive); in [10], 0.252.

In the case of `CCCCC(O)C1C=CC2C(=O)N(c3ccccc3)C(=O)C2N1Nc1ccc(C(C)C)cc1` (stereo not given), the z-score was -0.741 in assay [1]; -0.443 (inactive) in assay [2]; -1.1 (inactive) in assay [3]; 1.14 (inactive) in assay [5]; 0.477 (inactive) in [6]; -0.622 (inactive) in assay [7]. The z-score in assay [8] was 0.0644 (inactive); in assay [9] it was -0.471. Besides, the composite z-score was 0.119 (inactive) in [4] and 0.199 in [10].

As to `N#Cc1ccc(C(O)C2C=CC3C(=O)N(c4ccccc4)C(=O)C3N2Nc2ccccc2)cc1` (stereo not given), the z-score in assay [1] was -0.888; in assay [2] it was -2.46 (inactive); in assay [3], -0.697 (inactive); in assay [5], 1.06 (inactive); in assay [6], -0.433 (inactive); in assay [7] it was 0.366 (inactive). Moreover, the z-score in [8] was 0.0165 (inactive); in [9], -0.196. The composite z-score in assay [4] is -0.561 (inactive); in assay [10], 0.0537.

`C=CCC(OC(C)=O)[C@@H]1[C@@H](N(Cc2cc3ccccc3o2)C(=O)Cc2ccc(F)cc2)c2cc(OCCCO)ccc2N1C(=O)c1ccc2ccccc2c1` (stereo not given in full): the z-score is -0.081 in assay [1]; 0.615 (inactive) in assay [2]; 0.514 (inactive) in assay [3]; 0.35 (inactive) in assay [5]; -0.41 (inactive) in assay [6]; -0.698 (inactive) in assay [7]. For the same molecule, the z-score in [8] was -0.649 (inactive); in [9], 0.304. For the same molecule, the composite z-score was -1.04 (inactive) in assay [4] and 0.555 in [10].

With `COC(=O)[C@@]1(Cc2ccccc2)[C@H]2c3cc(C(=O)N(C)C)n(Cc4c(CO)[nH]cc(C)c4=O)c3C[C@H]2CN1C(=O)c1ccccc1`, the z-score in assay [1] was -0.613; in assay [2], 1.79 (inactive); in assay [3] it was -0.706 (inactive); in assay [5], 0.507 (inactive); in [6] it was 1.24 (inactive); in [7] it was -0.198 (inactive). Besides, the z-score in assay [8] was 0.0568 (inactive); in [9], 0.0961. For the same molecule, the composite z-score was 0.0442 (inactive) in assay [4] and -0.0663 in [10].
